Laboratory results taken from PubChem BioAssay (NCATS).
Values joined by “and” are separate entries in the source; they are usually repeats but may differ in a detail not shown here. Identical values can stand only once. Inconclusive results are not listed. A number with no mark means an inactive call. Active and inactive are the calls of the source. Calls follow the shape of the dose curve; as a rule, active = well fitted inhibition curve with a large enough effect; inconclusive = small, poorly fitted or top-dose-only effect; inactive = no such curve, though single readings can be large or run the other way.

Assay: qHTS assay to identify inhibitors of the type 1 interferon - major histocompatibility complex class I in skeletal muscle: Counter screen cell viability and HiBit confirmation (AID 1347412); also: nearly all actives have a fitted effect of over 60% in size
Settings: iHSKM muscle cells + IFN-b, HiBiT or CellTiter-Glo, 24 h; HiBiT
Method in brief: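 CRISPR HLA-B*08:01-HiBit immortalized human myoblasts (C25cl48) stimulated with 4 ng/ml IFN-beta and compounds (12-point 1:3, top 46 uM final) for 24 h at 37 C. Duplicate plates read by HiBit lytic luminescence or CellTiter Glo ATP.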
% is scaled to controls: 0 for no effect and ±100 for the full control effect; potency is read from the fitted curve at half-maximal effect.

Row | Structure (SMILES) | Potency
1 | CC(C)c1cc(CNc2nc(Nc3cc(C4CC4)[nH]n3)cc(N3CCN(C)CC3)n2)on1 | 1.98 µM (active)
2 | CCCCNc1ncc2c(-c3ccc(CN4CCN(C)CC4)cc3)cn(C3CCC(O)CC3)c2n1 (configuration not stated) | 3.94 µM (active) and 14 µM (active)
3 | CN1CCN(c2ccc(C(=O)Nc3n[nH]c4ccc(Cc5cc(F)cc(F)c5)cc34)c(NC3CCOCC3)c2)CC1 | 17.6 µM (active)
4 | CC(C)c1c2cc(-c3ccnc(NC4CCC(NC5CCOCC5)CC4)n3)ccc2nn1C (configuration not stated) | 0.249 µM (active)

Same assay, conditions: iHSKM muscle cells + IFN-b, HiBiT or CellTiter-Glo, 24 h; Viability; at 45.9 µM (top of the series)

Row | Structure (SMILES) | activity change, negative = inhibition [%]
5 | COc1cc(C(=O)NC2CCN(C)CC2)c(F)cc1Nc1ncc2c(n1)N(C1CCCC1)CC(F)(F)C(=O)N2C | -23.9
6 | CC(C)c1cc(CNc2nc(Nc3cc(C4CC4)[nH]n3)cc(N3CCN(C)CC3)n2)on1 | 6.65
7 | CC(C)c1c2cc(-c3ccnc(NC4CCC(NC5CCOCC5)CC4)n3)ccc2nn1C (configuration not stated) | -6.54
